ROMK primary: modulates human ROMK potassium channel activity; 130,000 compounds, 2% hits; B-score at 10 µM; Tet-inducible ROMK, thallium flux fluorescence; actives lie on both sides; P48048;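 active = signal ratio slope over the read window, or its plate-corrected B-score, at least 3 SD from the plate mean, either direction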;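 also: B-score of the F/F0 ratio slope over 7 to 12 s after thallium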
HMGR II inh: E. faecalis class II HMG-CoA reductase inhibition. purified E. faecalis HMGR, NADPH absorbance 340 nm kinetic. 190,000 compounds, 0.41% hits. inhibition, % at 10 µM;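 active = inhibition above a set limit, the median over all tested compounds plus 3 SD, cut at about 9.5% in these data; inconclusive = no clear call, values can overlap the other calls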;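 also: enzyme runs in reverse so mevalonate oxidation gives rising NADPH absorbance; 0% = complete reaction with DMSO and 100% = background rate lacking mevalonate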
L929 necroptosis: blocks zVAD induced death of L929 cells; viability rescue, % at 10 µM; AID 1377; 220,000 compounds, 0.38% hits; L929 zVAD necroptosis rescue, ATP luminescence, 24 h; with zVAD 60 µM;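 active = activation, scaled between plate controls, above about 75%, limit read from the data; inactive = activation under that limit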;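 also: 0% = zVAD with DMSO and 100% = DMSO alone without zVAD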
TNF necrop inh: TNF-alpha cell death inhibition in Jurkat FADD-/- cells; AID 463075; Jurkat FADD-/- TNF necroptosis rescue, ATP luminescence, 24 h; 0 = TNF only, 100 = no-TNF cells; 220,000 compounds, 0.068% hits; activation (protection from cell death), % at 10 µM;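 active = activation, meaning protection from cell death, of at least 50% relative to plate controls; inactive = activation below 50%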;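 also: necroptosis triggered by 40 ng/mL TNF-alpha added together with compound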
Calpain2 inh: blocks pig calpain II enzyme activity | AID 1236 | inhibition, % at 16 µM | purified calpain II, fluorogenic peptide substrate, 30 min | 220,000 compounds, 0.37% hits;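 active = inhibition above about 50%, limit read from the data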
14-3-3 Bad inh: disrupts binding of bovine 14-3-3 zeta to phospho-Bad peptide; AID 781; 220,000 compounds, 0.71% hits; inhibition, % at 21.7 µM; P63103; TR-FRET 14-3-3zeta/Dy647-pBad peptide displacement, 1 h;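 active = inhibition above about 70%, limit read from the data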;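 also: 0% = full 14-3-3 plus peptide FRET controls and 100% = background without 14-3-3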
Target sequence (P63103 whole entry, looked up): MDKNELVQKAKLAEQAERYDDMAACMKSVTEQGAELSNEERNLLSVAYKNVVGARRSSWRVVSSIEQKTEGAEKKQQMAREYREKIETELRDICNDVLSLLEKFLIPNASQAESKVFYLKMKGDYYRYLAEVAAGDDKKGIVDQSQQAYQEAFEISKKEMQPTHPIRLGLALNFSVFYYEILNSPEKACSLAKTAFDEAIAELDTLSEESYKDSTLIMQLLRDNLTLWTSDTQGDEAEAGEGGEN
ROMK hit retest: retested hit modulating human ROMK potassium channel; shares compounds with ROMK primary; ROMK thallium flux, fluorescence ratio; active compounds read low; normalized thallium flux (F/F0 slope) at 10 µM; 3,000 compounds, 54% hits;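 active = Flux at 10 µM at least 3 SD below or above vehicle control mean in one or both replicates; inconclusive = no clear call, values can overlap the other calls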
Numbers without * were called inactive; u = inconclusive; x = no result shown. The list is not random: actives were taken first. Their share in the collection is about 3%.

SMILES	ROMK primary	HMGR II inh	L929 necroptosis	TNF necrop inh	Calpain2 inh	14-3-3 Bad inh	ROMK hit retest
CSc1ccccc1NC(=O)c1ccccc1C	x	-3.8	0.6	-0.6	-11.4	-8.0	x
CCCN1CCN(C(c2cc3cc(OCC)ccc3[nH]c2=O)c2nnnn2C2CCCCC2)CC1 (centres undefined)	-2.43	-1.8	0.5	-1.2	-183.2	31.3	x
Clc1cccc(Cl)c1/C=N/Nc1c(Cl)cncc1Cl	x	x	0.3	-12.8	4.2	0.3	x
O=C(c1cccc(C(F)(F)F)c1)N1CCC(O)(CS(=O)(=O)Cc2ccc(Cl)cc2)CC1	x	2.0	0.7	-1.0	-2.6	-13.2	0.0747
COc1ccc(/C=C/C(=O)N2CCN(c3ccccn3)CC2)c2ccccc12	-0.0602	-0.2	1.7	-1.0	0.8	-7.0	x
CC(=O)NCCNC(=O)[C@H](Cc1ccccc1)NC(=O)c1cccs1	2.36*	-0.1	-0.7	-0.9	-31.9	-2.3	0.0777
CCOC(=O)C(NC(=O)CC)(N1CCc2ccccc2C1)C(F)(F)F (centres undefined)	x	0.5	0.0	-0.1	16.9	4.6	x
O=C(N/N=C/c1cn(-c2cccs2)nc1-c1ccccc1)c1ccccc1Cl	-0.564	-0.1	4.5	4.5	-37.3	3.2	x
O=C(Nc1cccc(Cl)c1)Nc1ccnc(-c2cccnc2)n1	2.36*	0.9	-1.1	0.7	-17.1	47.1	0.0798
O=C1CN2CCC1C/C2=C\c1ccnc2c(Cl)cccc12 (centres undefined)	-1.41	x	0.3	2.5	-12.2	6.6	x
COc1cc2c3c(c1)C(C)CC(C)(C)N3C(=O)C2=O (centres undefined)	3.37*	-2.9	1.3	-5.4	1.4	-19.9	0.0951
O=C1C2CCCN2C(c2ccccc2F)N1c1ccc(Cl)cc1 (centres undefined)	1.53*	-3.1	2.6	0.5	15.8	-5.5	0.0753
C=C(C)COc1ccc(-c2[nH]ncc2-c2ccc(OC)c(OC)c2)c(O)c1	3.76*	4.1	1.9	-12.1	7.6	-7.0	0.0882
COc1ccccc1OCc1ccc(C(=O)N(C)C)o1	x	-3.8	-0.2	-1.7	-33.4	-0.6	0.0841
O=S(=O)(NCc1ccccc1)NCc1ccccc1F	x	-2.4	6.7	1.6	-16.8	-7.9	x
O=C(c1cccc(Cl)c1)N1CCn2c1nc1ccccc12	0.558	-0.6	0.5	-1.7	19.2	-7.6	x
CCN(c1ccccc1)c1ncnc2c1cnn2-c1ccccc1	x	-6.5	0.3	-0.5	-4.6	-0.5	0.0554*
CC1=NNC(=O)C1C(c1cccc(O)c1)C(C#N)C#N (centres undefined)	-2.38*	x	0.6	-3.4	18.0	-1.8	0.0755
Cc1cc(C)c2cc(C(=O)Nc3ccccc3)[nH]c2c1	x	x	3.8	-0.5	8.5	3.9	0.0789
CCNS(=O)(=O)c1cccc(C(=O)c2c(C)cc3ccccn23)c1	-1.48	1.2	0.4	-3.9	2.6	6.0	x
CCOC(=O)c1ccc(-c2ccc(/C=N/NC(=O)Cc3nnc(N)s3)o2)cc1	-11.7*	x	-0.2	0.7	-72.8	5.2	0.0783
CC1(C)CC(CC(=O)O)(c2ccccc2)CCO1 (centres undefined)	x	-0.8	0.3	-2.4	19.0	-5.6	0.072
CCCCCCN1C=CC=C/C1=C\C=C(C#N)C#N	-4.37*	x	-0.4	3.4	15.8	0.8	0.043*
COc1ccc(CNC(=O)N2CCN(c3ccc(F)cc3)CC2)cc1Cl	-3.01*	3.4	1.0	-2.0	6.5	6.4	0.0746
CC1CCCN(CCCCOc2cccc(Br)c2)C1 (centres undefined)	x	-3.9	-0.3	2.7	-18.2	-2.4	x
CCOC(=O)C(C)Oc1cccc2c(=O)n(CC(=O)NCc3ccc(F)cc3)ccc12 (centres undefined)	3.63*	x	-1.6	-15.7	4.4	-2.1	0.0878
O=c1c2[nH]c3ccc(F)cc3c2ncn1CCC1=CCCCC1	x	x	1.6	5.3	-13.2	4.3	x

Bioassay records (PubChem)
